From ChEMBL document CHEMBL4513216, “Probing the Open Global Health Chemical Diversity Library for Multistage-Active Starting Points for Next-Generation Antimalarials” (ACS Infect Dis, 2020)
The campaign covered roughly 69,000 compounds. About 8,600 (12%) showed an effect of 50% or more. This is one part of a sample in which strong results are shown more often than they occur.

What follows are compounds tested on Plasmodium berghei (assay: Screen against P. berghei liver stage (PbLuc), transformed with Luciferase, at 10uM). Settings: tested at 10 uM.
Type: functional, HepG2

Compound | INHIBITION [%]
CCOc1ccccc1CN(C)C(C)c1nc(-c2cccnc2)no1 (centres undefined) | 24.2
CC(C)Oc1cc(N2CCN(Cc3ccsc3)C(CCO)C2)nc(N)n1 (centres undefined) | 49.4
CCN1CCN(C(=O)c2cnc3c(cnn3C3CCCC3)c2)CC1 | 19.2
NS(=O)(=O)NCc1cc(-c2ccc(C(F)(F)F)cc2)n[nH]1 | 57.5
COc1ccc(-n2nnnc2C(C)(C)Nc2ccc(C)cc2C)cc1 | 77.7
CC(C)c1nnsc1CNC(=O)C1CCN(C(C)C)CC1 | 5.94
CS(=O)(=O)c1ccc2c(c1)N(C(=O)Cc1ccc(F)cc1)CCC2 | 47.7
CN(C)C[C@@H]1CN(C2CCN(c3ccc(Cl)cc3)CC2)C[C@@H]1CO | -86.5
O=C(c1ccncc1)N1CC[C@H]2[C@H]1CCN2S(=O)(=O)C1CC1 | -69.3
Cc1cc(CN2CCN(C(C)C)C(CCO)C2)[nH]n1 (centres undefined) | 15.5
O=C(CC(F)(F)F)N1C[C@H]2CCN[C@H]2C1 | 62.3
CSc1ccccc1NC(=O)C1CSc2ncc(C)c(=O)n2C1 (centres undefined) | 60
Cc1ccc2c(c1)CCC21CCN(C(=O)CO)CC1 | 10.1
Cc1ccc(NC2CCN(C(=O)c3cc(C)sc3C)CC2)nn1 | 9.14
O=C1NCC2(CCCN(Cc3ccccc3OCCO)C2)O1 (centres undefined) | 44.3
Cc1cc(CN2CCOC(C)(C(=O)N3CCOCC3)C2)no1 (centres undefined) | 0.301
COCc1nn(CC2CC2)c2c1CN(Cc1cccs1)CC2 | -97.2
Cn1nnc2c1CCN(CC1CC1)C2COCC1CC1 (centres undefined) | 38.5
CCC(CN1CCCC1)NC(=O)Cc1c(C)[nH]c2c(C)cc(C)cc12 (centres undefined) | 41.2
O=C(NC[C@@H]1C[C@@H]2CN(C(=O)CO)C[C@H]2O1)c1ccsc1 | 52.1
Nc1nc2c(c(N3CCC(CCn4cccn4)CC3)n1)CCNCC2 | 31.4
Cc1nc2c(c(=O)[nH]1)CN(C(=O)CCC1CCCN(C)C1)C2 (centres undefined) | 48.2
CC(=O)N1CCN(C(=O)c2cnc(OC(C)C)c(Cl)c2)CC1 | -2.32
CC(=O)Nc1ccc(CNC(C)c2c(C)nn(C)c2C)cc1 (centres undefined) | -42.1
c1cnnc(NCC2CN(Cc3ccon3)CCO2)c1 (centres undefined) | 50.5
CCC(O)CN1CCN(C(=O)c2ccc(N(C)C)nn2)CC1 (centres undefined) | -26.6
O=C(CCN1CCCCO1)N1CCC(CO)(CCc2ccccc2)CC1 | -29

Compound | INHIBITION [%]
CC(=O)N1CCC(C)(c2cc(C(=O)NCC(C)(C)C)nc(C)n2)CC1 | 37.9
CCn1nnc2c1C(COCC(=O)N(C)C)CN(Cc1ccco1)C2 (centres undefined) | -3.26
CNc1cc(C)nc(N2Cc3cnn(Cc4ccc(F)cc4)c3C2)n1 | 75.1
Cc1c(CC(C#N)C(=O)Nc2cccc(O)c2)cnn1C (centres undefined) | 20.4
CNC(=O)[C@@H]1C[C@@H](N)CN1C1CCN(c2ccccc2F)CC1 | 61
COCCN1CCC(Cc2cnc(-c3ccccc3C(=O)O)cn2)CC1 | 53
CNc1ccnc(NCCC(=O)Nc2ccccc2OC)n1 | 49.7
N#Cc1ccc(N2CCCN(c3nccs3)CC2)nc1 | -28.2
Cn1cnnc1C1CCCN(C(=O)NCc2ccccn2)C1 (centres undefined) | 1.75
Cc1ccc2[nH]c(C(=O)N3CCCC3Cn3cccn3)cc2c1 (centres undefined) | 16.8
O=C(Nc1ncnc2c1CCC2)c1cccc(F)c1 | -44.2
c1ccc(-c2nc3c(c(NCCCn4cncn4)n2)CCNCC3)nc1 | 57.3
Fc1ccc(OCCNC2CCN(Cc3ccccn3)CC2)c(F)c1 | 53.6
O=C(CN1CCCC1Cn1cncn1)NCCOc1ccc(F)cc1 (centres undefined) | 42.9
c1ccc2oc(CN3CCCCC3Cn3cncn3)nc2c1 (centres undefined) | 55.4
CC(=O)N(C)c1nc(CN2CCCC2Cn2nc(C)cc2C)cs1 (centres undefined) | -14.7
O=C1NC2(CCN(C(=O)Cc3ccsc3)CC2)CC1c1ccccc1 (centres undefined) | -4.88
Nc1cc(C(=O)N2CCCC3(C=Cc4ccccc4O3)CC2)ccn1 (centres undefined) | 34.8
CSCCC(=O)N1CCCC1c1nnc2n1CCCCC2 (centres undefined) | 54.3
CN(C)Cc1nnn2c1CN(Cc1cccnc1)CCC2 | -21.1
Cc1cc(N(C)C)nc(N2CCn3c(nnc3C(C)C)C2)n1 | 52.2
CCSc1cccc(NCc2cccnc2)c1 | 85.2
Cc1cccc(OCCCNC(=O)Cn2ccc(C)cc2=O)c1 | -12.9
CCN(Cc1ccco1)C(=O)NCC(C)N1CCc2sccc2C1 (centres undefined) | -3.72
Cc1cc(C(=O)NCC2CCC3(CC2)OCCO3)[nH]n1 | 41.4
Cc1nccn1-c1ccc(=O)n(CCNC(=O)c2c(F)cccc2Cl)n1 | 6.67
CCc1ccc(-c2cn3c(C(=O)N[C@H](C(N)=O)[C@@H](C)O)csc3n2)cc1 | -171
